# Out of some 2,300 compounds screened, about 330 (14%) showed activity.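 The calls were made as follows: active = median modified Z-score above 1.96; inactive = 1.96 or below.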 Not all results are given here.
# Test system: HepG2 Srxn1-GFP reporter cells (+30 nM CDDO-Me)
# Assay: Srxn1-GFP intensity median modified Z-score relative to plate median; higher = stronger NRF2 / oxidative stress reporter activation, active = hit call of the paper
# Conditions: 10 µM; exposure time: 24h
# How it was run: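 Compound at 10 μM was applied with an NRF2 activator at 30 nM to HepG2 Srxn1-GFP BAC reporter cells for 24 h, in DMSO at no more than 0.1%, using three replicate 96-well plates seeded at 20,000 cells per well. Fixed, Hoechst-stained cells were imaged confocally and cytoplasmic GFP was scored for each cell, with images under 100 cells left out. The figure reported is the replicate median of the per-plate modified Z-score of GFP intensity. Scaling relied on 1.4826 × median absolute deviation.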
row,SMILES,Srxn1-GFP intensity median modified Z-score
1,CC(C)(CNC(=O)c1cccc(S(=O)(=O)N2CCNC(=O)C2)c1)N1CCOCC1,0.976 (inactive)
2,NC[C@@H]1O[C@H](O[C@@H]2[C@@H](CO)OC(O[C@@H]3[C@@H](O)[C@H](N)C[C@H](N)[C@H]3O[C@H]3O[C@H](CO)[C@@H](O)[C@H](O)[C@H]3N)[C@@H]2O)[C@H](N)[C@@H](O)[C@@H]1O (some centres undefined) [euspeclibcmpd563],-0.129 (inactive)
3,Cc1[nH]oc(=NS(=O)(=O)c2ccc(N)cc2)c1C [euspeclibcmpd283],-0.063 (inactive)
4,O=c1cc(-c2ccccc2)oc2cc(O)ccc12 [euspeclibcmpd1489],-0.269 (inactive)
5,O=c1c(Cc2c(O)oc3ccccc3c2=O)c(O)oc2ccccc12 [euspeclibcmpd328],-0.0638 (inactive)
6,COC(=O)/C(=C1\OC(=O)C(c2ccccc2)C1=O)c1ccccc1 (centres undefined) [euspeclibcmpd1487],1.05 (inactive)
7,CC1(C)SC2C(NC(=O)C(C(=O)O)c3ccccc3)C(=O)N2C1C(=O)O (centres undefined) [euspeclibcmpd2333],0.114 (inactive)
8,O[C@@H]1[C@@H](O)[C@@H](O)OC[C@H]1O,0.871 (inactive)
9,Cn1nnnc1SC=C1CSC2C(NC(=O)C(OC=O)c3ccccc3)C(=O)N2C1C(=O)O (stereo not drawn) [euspeclibcmpd2340],0.482 (inactive)
10,CC1(C)S[C@@H]2[C@H](N3C(=O)C(c4ccccc4)NC3(C)C)C(=O)N2C1C(=O)O (stereo partly drawn) [euspeclibcmpd2360],-0.502 (inactive)
11,COc1ccc(-c2coc3c4c(c(CC=C(C)C)c(O)c3c2=O)OC(C)(C)C=C4)cc1OC [euspeclibcmpd2204],-0.479 (inactive)
12,N=c1[nH]c(=NC2CC2)c2ncn(C3C=C[C@@H](CO)C3)c2[nH]1 (some centres undefined) [euspeclibcmpd479],-0.254 (inactive)
13,Nc1ccc(S(=O)(=O)O)cc1 [euspeclibcmpd2086],2.19 (active)
14,CC1/C=C/C=C/C=C/C=C/C=C/C=C/C=C/C(OC2O[C@H](C)[C@@H](O)[C@H](N)[C@@H]2O)CC(O)C(C(=O)O)C(O)CC(=O)CC(O)CC(O)CC(O)CC(=O)CCCC(=O)CC(=O)OC1C(C)CC(C)C(O)CC(=O)c1ccc(N)cc1 (some centres undefined) [euspeclibcmpd648],1.22 (inactive)
15,CC(=O)O[C@H]1CC[C@@]2(C)C(CC[C@]3(C)C2CC=C2C4CC(C)(C)CC[C@]4(C)CC[C@]23C)C1(C)C (some centres undefined) [euspeclibcmpd1641],-0.192 (inactive)
16,CN=C(NC#N)NCCSCc1[nH]cnc1C [euspeclibcmpd338],3.04 (active)
17,CC(C)=CCc1c2c(c3occ(-c4ccc(O)c(O)c4)c(=O)c3c1O)C=CC(C)(C)O2 [euspeclibcmpd1728],156 (active)
18,N=c1[nH]c(=O)c2ncn(COCCO)c2[nH]1 [euspeclibcmpd586],0.00752 (inactive)
19,CON [euspeclibcmpd1358],-0.128 (inactive)
20,NCCS(=O)(=O)O [euspeclibcmpd625],-0.209 (inactive)
21,CCN(CC)C(=O)C1(c2ccccc2)CC1CN (stereo not drawn) [euspeclibcmpd689],-0.729 (inactive)
22,CCCCCCCCCCCCCCCCOP(=O)(O)OCC[N+](C)(C)C [euspeclibcmpd1120],1.47 (inactive)

row,SMILES,Srxn1-GFP intensity median modified Z-score
1,CC(C)CCCC(C)[C@H]1CCC2C3CC=C4C[C@@H](O)CC[C@]4(C)C3CC[C@@]21C (stereo partly drawn) [euspeclibcmpd354],0.396 (inactive)
2,CC(=O)OCC(=O)[C@@]1(O)CCC2C3CC=C4CC(=O)C=C[C@]4(C)[C@@]3(F)[C@@H](O)C[C@@]21C (some centres undefined) [euspeclibcmpd2402],-0.201 (inactive)
3,CC(=O)Nc1ccc(S(=O)(=O)Nc2ccc(C)cc2)cc1,0.323 (inactive)
4,O=C(c1ccc(COc2ccc(Cl)cc2)cc1)N1CCN(Cc2ccc3c(c2)OCO3)CC1,1.17 (inactive)
5,C[C@]12CCC3c4ccc(OC(=O)c5ccccc5)cc4CCC3C1CC[C@@H]2O (some centres undefined) [euspeclibcmpd412],0.298 (inactive)
6,CN(C)N=Nc1[nH]cnc1C(N)=O [euspeclibcmpd80],60.7 (active)
7,COC(=O)c1cc(-c2ccccc2)nc2ccccc12,1.89 (inactive)
8,CCCOc1ccccc1-c1nc(=O)c2[nH]nnc2[nH]1 [euspeclibcmpd2036],-0.165 (inactive)
9,CC(C=C/C=C(C)/C=C/C1=C(C)CCCC1(C)C)=CC(=O)O [euspeclibcmpd2414],3.46 (active)
10,C=c1cc(O)c2c(O)c3c(O)c(=C)cc(O)c3c(O)c2c1O [euspeclibcmpd2077],-0.258 (inactive)
11,COc1cc(C)c(C(=O)O)c(O)c1 [euspeclibcmpd2356],-0.209 (inactive)
12,CC(=O)OCC(=O)[C@@]12OC3(CCCC3)O[C@@H]1CC1C3CC=C4CC(=O)C=C[C@]4(C)[C@@]3(F)[C@@H](O)C[C@@]12C (some centres undefined) [euspeclibcmpd606],-0.413 (inactive)
13,Nc1ccc(S(N)(=O)=O)cc1 [euspeclibcmpd1042],-0.418 (inactive)
14,CC(=O)C12OC(C)(c3ccccc3)OC1CC1C3CC=C4CC(=O)CCC4(C)C3CCC12C (centres undefined) [euspeclibcmpd1961],5.88 (active)
15,COc1ccc(O)c(C(=O)/C=C/c2ccc(F)cc2)c1,1.36 (inactive)
16,C[C@@H]1CC[C@@]2(OC1)OC1CC3C4CC=C5C[C@@H](O)CC[C@]5(C)C4CC[C@]3(C)C1[C@@H]2C (some centres undefined) [euspeclibcmpd1355],-0.393 (inactive)
17,CN[C@@H]1C(OC2[C@H](O[C@H]3[C@H](O)[C@@H](O)[C@H](N=C(N)N)[C@@H](O)[C@@H]3N=C(N)N)OC(C)[C@]2(O)CO)OC(CO)C(O)C1O (some centres undefined) [euspeclibcmpd500],0.194 (inactive)
18,COc1ccc(C(C)C(=O)c2ccc(O)cc2O)cc1 (centres undefined) [euspeclibcmpd1599],3.33 (active)
19,O=C(/C=C/c1ccccc1)c1ccc(O)cc1,4.36 (active)
20,COC(=O)CCC(C)[C@H]1CCC2C3C(C[C@H](O)[C@@]21C)[C@@]1(C)CC[C@@H](O)C[C@H]1C[C@H]3O (stereo partly drawn) [euspeclibcmpd1539],-0.423 (inactive)
21,N=c1[nH]cnc2c1ncn2[C@@H]1O[C@H](CO)[C@@H](O)[C@H]1O [euspeclibcmpd2100],-0.0799 (inactive)
22,O=C(O)c1cc(N=Nc2ccc(O)c(C(=O)O)c2)ccc1O [euspeclibcmpd2114],-0.278 (inactive)

row,SMILES,Srxn1-GFP intensity median modified Z-score
1,O=C(/C=C/c1ccccc1)c1ccc(O)cc1 [euspeclibcmpd1718],12.6 (active)
2,N=C(N)NCC1COC2(CCCCC2)O1 (centres undefined) [euspeclibcmpd1929],-0.0176 (inactive)
3,C[C@]12CC[C@@H](O)C[C@H]1CCc1ccccc12 [euspeclibcmpd1508],-0.327 (inactive)
4,O=C1CCc2ccc(OCCCCN3CCN(c4cccc(Cl)c4Cl)CC3)cc2N1 [euspeclibcmpd879],0.292 (inactive)
5,CCc1ccc2c(O)c3c(O)c4c(c(O)c3cc2c1C(=O)OC)C(=O)C=CC4=O [euspeclibcmpd1950],1.63 (inactive)
6,N=c1[nH]c(=N)c2nc(CNc3ccc(C(=O)NC(CCC(=O)O)C(=O)O)cc3)cnc2[nH]1 (centres undefined) [euspeclibcmpd911],10 (active)
7,CC(C)(C)NC(=O)C1CCC2C3CCC4NC(=O)C=C[C@]4(C)C3CC[C@]12C (stereo partly drawn) [euspeclibcmpd849],-0.292 (inactive)
8,CCC(C)[C@H]1O[C@]2(CC[C@@H]1C)C[C@@H]1C[C@@H](C/C=C(\C)[C@@H](OC3C[C@H](OC)C(O[C@H]4C[C@H](OC)[C@@H](O)[C@H](C)O4)[C@H](C)O3)[C@@H](C)/C=C/C=C3\CO[C@@H]4[C@H](O)C(C)=CC(C(=O)O1)[C@]34O)O2 (some centres undefined) [euspeclibcmpd982],0.921 (inactive)
9,CC(=O)O[C@]1(C(C)=O)CCC2C3=CC(Cl)=C4CC(=O)CC[C@]4(C)C3CC[C@@]21C (some centres undefined) [euspeclibcmpd746],-0.232 (inactive)
10,CN[C@H](CC(C)C)C(=O)NC1C(=O)N[C@@H](CC(N)=O)C(=O)N[C@H]2C(=O)Nc3c(O)[nH]c(c(O)[nH]c(=C(O)O)c4cc(O)cc(O)c4c4cc3ccc4O)[C@H](O)c3ccc(c(Cl)c3)Oc3cc2cc(c3O[C@@H]2OC(CO)[C@@H](O)[C@H](O)[C@H]2O[C@H]2C[C@](C)(N)[C@H](O)[C@H](C)O2)Oc2ccc(cc2Cl)[C@H]1O (stereo partly drawn) [euspeclibcmpd319],0.197 (inactive)
11,CN1C(C(=O)N=c2cccc[nH]2)C(=O)c2sc(Cl)cc2S1(=O)=O (centres undefined) [euspeclibcmpd458],-0.432 (inactive)
12,O=C(C=Cc1ccc(O)c(O)c1)O[C@@H]1C[C@](O)(C(=O)O)C[C@@H](O)[C@H]1O [euspeclibcmpd1682],1.16 (inactive)
13,COc1cc([C@@H]2c3cc4c(cc3C(OC3O[C@@H]5COC(C)O[C@H]5[C@H](O)[C@H]3O)C3COC(=O)C32)OCO4)cc(OC)c1O (some centres undefined) [euspeclibcmpd356],2.43 (active)
14,CC(C)(C)OC(=O)N1[C@H](CNCC(=O)NCC2CC2)COC1(C)C,0.298 (inactive)
15,Cc1csc(/C(C#N)=C\C=C\c2ccccc2[N+](=O)[O-])n1,35.4 (active)
16,CN1CCc2c(c3ccccc3n2Cc2ccccc2)C1 [euspeclibcmpd1060],-0.511 (inactive)
17,CC(=O)Oc1ccccc1C(=O)N=c1[nH]cc([N+](=O)[O-])s1 [euspeclibcmpd615],2.79 (active)
18,CON=C1C[C@]2(C[C@@H]3C[C@@H](C/C=C(\C)C[C@@H](C)/C=C/C=C4\CO[C@@H]5[C@H](O)C(C)=CC(C(=O)O3)[C@]45O)O2)O[C@H](/C(C)=C/C(C)C)C1C (some centres undefined) [euspeclibcmpd768],-0.575 (inactive)
19,O=C1CCC(N2C(=O)c3ccccc3C2=O)C(=O)N1 (centres undefined) [euspeclibcmpd588],-0.192 (inactive)
20,COC1C(O)C(O)C(O)[C@@H](O)C1O (some centres undefined) [euspeclibcmpd1333],-0.525 (inactive)
